Test systems include HT29 colon; SNB-75 CNS; SNB-19 CNS; U251 CNS; PC-3 prostate; SK-MEL-5 melanoma; UACC-62 melanoma; LOX IMVI melanoma; SK-MEL-28 melanoma; SK-MEL-2 melanoma; EKVX NSCLC; SN12C renal; UO-31 renal; TK-10 renal; ACHN renal; CAKI-1 renal; A498 renal; CCRF-CEM leukemia; MOLT-4 leukemia.
Assay in all cases: NCI-60 one-dose screen, 48 h (100 = growth as untreated, 0 = no growth, -100 = all killed)
Common to all, as to conditions: 10 µM

This is part of a sample that, as a whole, favours compounds with a hit. Of some 83,000 tested, about 20% had one in any assay.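 Assay: single dose, 48 h. Readout: percent growth (0 = no net growth; negative = cell death). Active: <10.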 A number with no mark means an inactive call. Active and inactive are the calls of the source.

Turning to `CCOc1ccc(/C=N/NC(=O)Cn2nc(Cc3ccc([N+](=O)[O-])cc3)c3onc(C)c3c2=O)cc1`, the growth was 34.6% with HT29 colon; 6.05% (active) in the assay on SNB-75 CNS; -6.58% (active) with SNB-19 CNS; -66% (active) with U251 CNS; 23.1% in the assay with PC-3 prostate; 27.7% with SK-MEL-5 melanoma. The growth is 49.9% with UACC-62 melanoma; -63.5% (active) in the assay with LOX IMVI melanoma; 49.7% in the assay with SK-MEL-28 melanoma; 51.9% in the assay with SK-MEL-2 melanoma; 16.3% in the assay with EKVX NSCLC; 11.2% in the assay on SN12C renal. The growth is -48.1% (active) in the assay on UO-31 renal; -12.2% (active) with TK-10 renal; -68% (active) with ACHN renal; -9.88% (active) in the assay on CAKI-1 renal; 45.1% in the assay with A498 renal; 89.3% in the assay on CCRF-CEM leukemia. In addition, the growth in the assay on MOLT-4 leukemia is 75.7%.

For `CN1C(=O)N(C)C2SC(N/N=C/c3ccccc3)=NC21` (centres undefined), the growth in the assay on HT29 colon was 38.5%; with SNB-75 CNS it was 60.7%; with SNB-19 CNS, 74.6%; with U251 CNS it was 60.4%; in the assay on PC-3 prostate, 84.7%; in the assay on SK-MEL-5 melanoma, 68.4%. In addition, the growth in the assay on UACC-62 melanoma is 42.5%; in the assay on LOX IMVI melanoma it was 63.4%; in the assay with SK-MEL-28 melanoma, 75.5%; in the assay on SK-MEL-2 melanoma it was 73.3%; in the assay on EKVX NSCLC, 90.7%; in the assay on SN12C renal, 81.5%. For the same molecule, the growth is 65.4% in the assay with UO-31 renal; 87.4% with TK-10 renal; 96.3% with ACHN renal; 72.5% in the assay on CAKI-1 renal; 81.7% in the assay on A498 renal; 78.4% in the assay with CCRF-CEM leukemia. Besides, the growth in the assay with MOLT-4 leukemia is 54.9%.

Turning to `N#Cc1c(NC(=O)c2cccc(C(F)(F)F)c2)sc2c1CCC(O)=C2`, the growth in the assay on HT29 colon is 80.4%; in the assay with SNB-75 CNS it was 46.7%; in the assay on SNB-19 CNS, 42.4%; with U251 CNS, 39.7%; with PC-3 prostate it was 39%; in the assay with SK-MEL-5 melanoma it was -38.3% (active). The growth in the assay on UACC-62 melanoma was 11.5%; in the assay with LOX IMVI melanoma, 33.9%; in the assay with SK-MEL-28 melanoma, 33.9%; in the assay on SK-MEL-2 melanoma, -1.48% (active); in the assay with EKVX NSCLC it was 22.8%; in the assay with UO-31 renal it was 17.6%. In addition, the growth is 63.1% with TK-10 renal; 31.4% in the assay on ACHN renal; 44.5% in the assay on CAKI-1 renal; 69% in the assay with A498 renal; 21.9% in the assay with CCRF-CEM leukemia; 25.9% in the assay with MOLT-4 leukemia.

In the case of `O=C(COc1ccc(NC(=O)Nc2ccc(Cl)cc2)cc1)N=Nc1c(O)[nH]c2ccc([N+](=O)[O-])cc12`, the growth in the assay with HT29 colon was 34.8%; in the assay on SNB-75 CNS, 29.9%; in the assay on SNB-19 CNS it was 19.1%; in the assay with U251 CNS, -67.6% (active); in the assay on PC-3 prostate, 46.8%; in the assay on SK-MEL-5 melanoma, 63.1%. Further, the growth with UACC-62 melanoma is 11.3%; in the assay with LOX IMVI melanoma, 13.9%; in the assay with SK-MEL-28 melanoma, -4.38% (active); in the assay on SK-MEL-2 melanoma it was -15.7% (active); in the assay on EKVX NSCLC it was 88.3%; in the assay on SN12C renal, 32.3%. In addition, the growth with UO-31 renal was 77.2%; with TK-10 renal it was 101%; with ACHN renal it was 93.4%; in the assay with CAKI-1 renal it was 96.3%; with A498 renal, 119%; in the assay with CCRF-CEM leukemia, -36.9% (active).

With `COC1CC(Cn2cc(COc3ccc4ccc(=O)oc4c3)nn2)C(OCc2ccccc2)C(OCc2ccccc2)C1OCc1ccccc1` (centres undefined), the growth is 108% with HT29 colon; 95.1% in the assay on SNB-19 CNS; 92.7% in the assay on PC-3 prostate; 83.2% in the assay with SK-MEL-5 melanoma; 99.4% in the assay on LOX IMVI melanoma; 105% in the assay with SK-MEL-28 melanoma. Further, the growth in the assay on SK-MEL-2 melanoma is 114%; with EKVX NSCLC it was 90.7%; with UO-31 renal, 71.7%; in the assay on TK-10 renal, 110%; in the assay with ACHN renal, 105%; in the assay on CAKI-1 renal, 84%. In addition, the growth with A498 renal is 116%; with CCRF-CEM leukemia, 87%.

For the molecule `CCOC(=O)C1=C(N)N(c2ccc(C)cc2)C2=C(C(=O)CC(C)(C)C2)C1c1ccccc1OC` (centres undefined), the growth in the assay with HT29 colon is 116%; in the assay with SNB-75 CNS, 105%; with SNB-19 CNS, 93.1%; in the assay on U251 CNS, 104%; with PC-3 prostate, 93.5%; in the assay on SK-MEL-5 melanoma it was 100%. Further, the growth with UACC-62 melanoma was 89.8%; in the assay on LOX IMVI melanoma, 104%; in the assay with SK-MEL-28 melanoma, 104%; in the assay on SK-MEL-2 melanoma, 110%; in the assay on EKVX NSCLC it was 92.2%; in the assay on SN12C renal, 99.6%. In addition, the growth was 78.7% in the assay with UO-31 renal; 107% with TK-10 renal; 103% in the assay on ACHN renal; 97.7% in the assay on CAKI-1 renal; 102% in the assay on A498 renal; 99% in the assay with CCRF-CEM leukemia. For the same molecule, the growth in the assay with MOLT-4 leukemia is 106%.

For the molecule `O=C1CCC(N2Cc3cc(CC(=O)Nc4ccc(N5CCCCC5)cc4)ccc3C2=O)C(=O)N1` (centres undefined), the growth with HT29 colon was 77.4%; in the assay on SNB-75 CNS, 55.7%; in the assay with SNB-19 CNS it was 49.2%; in the assay on U251 CNS, 88.6%; in the assay on PC-3 prostate, 26.7%; with SK-MEL-5 melanoma it was 38.8%. Besides, the growth is 78.1% in the assay on UACC-62 melanoma; 105% in the assay with LOX IMVI melanoma; 76.4% with SK-MEL-28 melanoma; 74.7% in the assay on SK-MEL-2 melanoma; 83.4% in the assay with EKVX NSCLC; 21% with UO-31 renal. For the same molecule, the growth with TK-10 renal is 67.5%; in the assay with ACHN renal, 92.4%; in the assay on CAKI-1 renal it was 87.6%; in the assay with A498 renal, 12.7%; in the assay with CCRF-CEM leukemia, 16.9%; in the assay on MOLT-4 leukemia, -7.39% (active).

Consider `C/C(=N\NC(N)=S)c1ccc(Nc2nc(SC(C)C)nc(-c3ccccc3)c2C#N)cc1`, for which the growth was 57.9% in the assay with HT29 colon; 104% in the assay on SNB-75 CNS; 63.5% in the assay with SNB-19 CNS; 32% in the assay with U251 CNS; 59.2% in the assay on PC-3 prostate; 75.5% in the assay with SK-MEL-5 melanoma. Moreover, the growth was 48.1% in the assay on UACC-62 melanoma; 29.8% in the assay with LOX IMVI melanoma; 80.9% in the assay with SK-MEL-28 melanoma; 89.3% in the assay on SK-MEL-2 melanoma; 75.9% in the assay with EKVX NSCLC; 63.5% with SN12C renal. The growth in the assay on UO-31 renal is 77.5%; in the assay with TK-10 renal, 98.1%; in the assay on ACHN renal, 58.3%; in the assay with CAKI-1 renal it was 74.6%; in the assay with A498 renal it was 123%; in the assay with CCRF-CEM leukemia, 76.3%. The growth in the assay with MOLT-4 leukemia is 77.5%.

Turning to `Clc1ccc2c(N/N=C/c3c[nH]c4ccc(Br)cc34)ccnc2c1`, the growth in the assay with HT29 colon was -3.08% (active); in the assay with SNB-75 CNS, -91.1% (active); in the assay on SNB-19 CNS, -85.6% (active); in the assay with U251 CNS, -25.6% (active); in the assay with PC-3 prostate, -52.9% (active); in the assay on SK-MEL-5 melanoma, -100% (active). Besides, the growth with UACC-62 melanoma is -85.4% (active); in the assay with LOX IMVI melanoma it was -77.7% (active); in the assay with SK-MEL-28 melanoma it was -98.5% (active); in the assay on SK-MEL-2 melanoma it was -93% (active); in the assay on EKVX NSCLC, -93% (active); with SN12C renal, -56.3% (active). Also, the growth with TK-10 renal was -67.2% (active); in the assay with ACHN renal, -90.8% (active); in the assay with CAKI-1 renal it was -94% (active); in the assay on A498 renal, -77% (active); in the assay on CCRF-CEM leukemia, -7.03% (active); in the assay with MOLT-4 leukemia it was -48.7% (active).

Regarding `Brc1ccc(N/N=C/c2c[nH]c3ccccc23)nc1`, the growth was 14% in the assay with HT29 colon; 26.7% in the assay with SNB-75 CNS; 43.9% with SNB-19 CNS; 19.9% in the assay on U251 CNS; 20% in the assay with PC-3 prostate; 51.8% in the assay with SK-MEL-5 melanoma. The growth is 54.8% with UACC-62 melanoma; -2.43% (active) in the assay on LOX IMVI melanoma; 63.6% with SK-MEL-28 melanoma; 83.6% in the assay with SK-MEL-2 melanoma; 24.4% in the assay on EKVX NSCLC; 15.3% in the assay on SN12C renal. Moreover, the growth in the assay with TK-10 renal is 70%; in the assay on ACHN renal, 27.5%; in the assay with CAKI-1 renal, 25.9%; in the assay on A498 renal it was 43%; in the assay with CCRF-CEM leukemia it was 6.57% (active); with MOLT-4 leukemia, 18%.

As for `COc1cc2c3c(n(CCCN4CCOCC4)c(=O)c2cc1OC)-c1nc2c(cc1C3=O)OCO2`, the growth in the assay on HT29 colon is 7.3% (active); in the assay with SNB-75 CNS it was 49.9%; with SNB-19 CNS, 15%; in the assay on U251 CNS, -18.9% (active); in the assay with PC-3 prostate it was 43.6%; with SK-MEL-5 melanoma, -6.78% (active). The growth in the assay with UACC-62 melanoma was -8.82% (active); in the assay with LOX IMVI melanoma, -76.6% (active); with SK-MEL-28 melanoma, 66.1%; in the assay on SK-MEL-2 melanoma, 111%; with EKVX NSCLC it was 48.8%; in the assay on SN12C renal it was 8.3% (active). Further, the growth with UO-31 renal is 15.3%; with TK-10 renal, 79.5%; with ACHN renal, -11.7% (active); with CAKI-1 renal, 6.77% (active); with A498 renal, 76.9%; in the assay with CCRF-CEM leukemia it was 14.4%. For the same molecule, the growth in the assay on MOLT-4 leukemia was 24.7%.
